Results on 28 compounds are retold here after PubChem BioAssay (NCI).

What all share (assay): NCI-60 one-dose screen, 48 h (100 = growth as untreated, 0 = no growth, -100 = all killed)
What all share (settings): 10 µM unless noted

For assay [1], the system named is T-47D breast.
Assay [2] has as its system BT-549 breast.
Assay [3] has as its system MDA-MB-435 melanoma.
In assay [4] the test system is SW-620 colon.
The subject of assay [5] is MCF7 breast.
The test system of assay [6] is HCT-116 colon.
Assay [7] concerns HCC-2998 colon.
The test system of assay [8] is KM12 colon.

Compounds without any hit were thinned out: in the full panel of roughly 83,000, 20% have a hit.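 Testing used 96-well plates and a 48-hour single-concentration exposure. Example: -40 means 40% of the starting cells died.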 Values without a mark were called inactive. Active and inactive are the calls of the source. How the source made its calls: active means growth percent below 10; inactive means the rest.

For `O=C(/C=C/c1ccccc1)c1ccc(Nc2nc(Nc3ccc(F)cc3)nc(Nc3ccc(Cl)cc3)n2)cc1`, the growth was 62.1% in assay [1]; 101% in assay [2]; 95.7% in assay [3]; 90.4% in assay [4]; 30.2% in assay [5]; 49.6% in assay [6]. Moreover, the growth in assay [7] was 70.8%; in assay [8], 91.6%.
For `Cc1ccc(C(=O)c2ccc(CC(=O)N=Nc3c(O)[nH]c4ccc(Br)cc34)n2C)cc1`, the growth in assay [1] is 74.5%; in assay [2], 100%; in assay [3], 98.7%; in assay [4], 91.2%; in assay [5] it was 86.9%; in assay [6], 86%. Also, the growth in assay [7] is 124%; in assay [8], 97.9%.
Regarding `O=C(Nc1ccccc1N1CCCC1=O)c1oc2ccc(F)cc2c1-c1cnn(-c2ccccc2)c1`, the growth in assay [1] is 35.4% [50 µM]; in assay [2] it was 56.7% [50 µM]; in assay [3], 62.2% [50 µM]; in assay [4] it was 75.4% [50 µM]; in assay [5] it was 43.8% [50 µM]; in assay [6], 23.8% [50 µM]. Moreover, the growth in assay [7] is 90.5% [50 µM]; in assay [8] it was 47.4% [50 µM].
Consider `Cc1ccc(N2C(=O)CCC2=O)cc1`, for which the growth was 105% in assay [1]; 80.6% in assay [2]; 102% in assay [3]; 96.1% in assay [4]; 94.6% in assay [5]; 92.9% in assay [6]. In addition, the growth was 108% in assay [7] and 103% in assay [8].
Turning to `COc1cccc(/C=C/C(=O)c2cccc(Nc3nc(Nc4ccccc4)nc(Nc4ccccc4)n3)c2)c1`, the growth in assay [1] was 53.5%; in assay [2], 99%; in assay [3], 91.4%; in assay [4], 40.5%; in assay [5], 21.9%; in assay [6], 12.8%. The figures for the growth in assay [7] and in assay [8] were 21.6% and 62.8%, respectively.
Consider `Cc1ccc(C)c2c(C)c(C(=O)Nc3cccc(-n4cccn4)c3)oc12`, for which the growth in assay [1] is 7.95% [50 µM] (active); in assay [2], 61.5% [50 µM]; in assay [3] it was 69.9% [50 µM]; in assay [4] it was 70.2% [50 µM]; in assay [5], 13.2% [50 µM]; in assay [6], 50.7% [50 µM]. The growth is 81.2% [50 µM] in assay [7] and 56.3% [50 µM] in assay [8].
In the case of `COc1ccc(/C=C/C(=O)c2cc3c(N)c(C(=O)Nc4cccc(Cl)c4C)sc3nc2C)cc1`, the growth in assay [1] was 38.9%; in assay [2] it was -19% (active); in assay [3], -28.2% (active); in assay [4], 13.2%; in assay [5] it was 7.78% (active); in assay [6] it was 5.3% (active). The results for the growth in assay [7] and in assay [8] were 1.15% (active) and 7.8% (active), respectively.
`O=C1/C(=C/c2ccccn2)NC(=S)N1c1ccccc1Cl`: the growth in assay [1] is 44.1%; in assay [2], 83.8%; in assay [3], 67.4%; in assay [4], 37.9%; in assay [5], 32.9%; in assay [6] it was 12.2%. Besides, the growth in assay [7] is 85.9%; in assay [8], 67.4%.
For `O=C1/C(=C/c2ccc(F)cc2)CN(C(=O)C(Cl)Cl)C/C1=C\c1ccc(F)cc1`, the growth was -22.4% (active) in assay [1]; -80.1% (active) in assay [2]; -93.7% (active) in assay [3]; -73.1% (active) in assay [4]; -60.9% (active) in assay [5]; -92.8% (active) in assay [6]. Moreover, the figures for the growth in assay [7] and in assay [8] were -89.3% (active) and -66.3% (active), respectively.
For `COc1ccc(C(=O)/C=C/c2ccc(N3CCCCC3)cc2)cc1OC`, the growth was 76.6% in assay [1]; 87.4% in assay [2]; 103% in assay [3]; 102% in assay [4]; 90.4% in assay [5]; 82.7% in assay [6]. The growth in assay [7] was 107%; in assay [8] it was 98.9%.
For `CCN(CC)CCN1C(=O)c2cccc3c(/C=C/CN4C(=O)c5cccc6cccc(c56)C4=O)ccc(c23)C1=O`, the growth is 94.8% in assay [1]; 89.8% in assay [2]; 103% in assay [3]; 90.4% in assay [4]; 4.8% (active) in assay [5]; 95.5% in assay [6]. The growth in assay [7] is 105%; in assay [8], 63.6%.
In the case of `NC1=Nc2cc(OCCCCN3Cc4ccccc4C3)c(OCC3CC3)cc2C12CCCC2`, the growth in assay [1] is -46.9% (active); in assay [2], 82.2%; in assay [3], 5.33% (active); in assay [4], 3.2% (active); in assay [5] it was 10.6%; in assay [6], 11.3%. For the same compound, the growth in assay [7] was -58.2% (active); in assay [8] it was 46.5%.
Turning to `N#C/C(=C\c1ccc(-c2cccc(C(F)(F)F)c2)o1)c1ccccc1`, the growth in assay [1] is 35.6%; in assay [2], 96.6%; in assay [3], 99.1%; in assay [4], 92.3%; in assay [5] it was 25.7%; in assay [6] it was 80.4%. The growth is 100% in assay [7] and 79.3% in assay [8].
As to `CC1(C)CC[C@]2(C(=O)N[C@H](CO)Cc3ccccc3)CC[C@]3(C)C(=CC[C@@H]4[C@@]5(C)CCCNC(C)(C)[C@@H]5CC[C@]43C)[C@@H]2C1`, the growth in assay [1] was 69.8%; in assay [2], 89.9%; in assay [3] it was 73.4%; in assay [4] it was 79.8%; in assay [5] it was 83.9%; in assay [6], 44.4%. Further, the results for the growth in assay [7] and in assay [8] were 56% and 96%, respectively.
`COc1ccc(-c2nc(/C=C3\C(=O)N(C)c4ccccc43)c3ccccn23)cc1`: the growth is 76% in assay [1]; 104% in assay [2]; 104% in assay [3]; 84.7% in assay [4]; 61.9% in assay [5]; 56.5% in assay [6]. Further, the growth in assay [7] was 102%; in assay [8] it was 93.7%.
`O=C(Nc1cnc(Nc2ccc(N3CCOCC3)nc2)nc1Oc1ccc(C(F)(F)F)cc1)c1ccncc1`: the growth is 72.9% in assay [1]; 75.8% in assay [2]; 91.3% in assay [3]; 97.5% in assay [4]; 77.3% in assay [5]; 61.9% in assay [6]. The values for the growth in assay [7] and in assay [8] were 110% and 91%, respectively.
With `Cc1ccc2nc(NC(=O)CSc3nc(-c4ccccc4)c(C#N)c4nnnn34)sc2c1`, the growth in assay [1] is 100%; in assay [2] it was 106%; in assay [3], 105%; in assay [4] it was 104%; in assay [5], 95.7%; in assay [6], 99.1%. The growth in assay [7] is 103%; in assay [8] it was 102%.
As for `O=C(CC(=O)Nc1cccc(C(=O)O)c1)Nc1cccc(C(=O)O)c1`, the growth in assay [1] is 92.4%; in assay [2] it was 98.8%; in assay [3], 87.4%; in assay [4], 90%; in assay [5] it was 101%; in assay [6], 94.3%. The growth in assay [7] was 102%; in assay [8], 112%.
In the case of `Nc1ccc(-c2csc(-n3[nH]c(=O)ccc3=O)n2)cc1`, the growth in assay [1] is 98.5%; in assay [2] it was 92%; in assay [3] it was 103%; in assay [4], 104%; in assay [5] it was 86.6%; in assay [6], 94%. Also, the growth is 112% in assay [7] and 104% in assay [8].
As to `Cc1nc2sc(C(=O)Nc3cccc(Br)c3C)c(N)c2cc1C(O)c1ccccc1` (centres undefined), the growth in assay [1] was 25.3%; in assay [2] it was 28.2%; in assay [3], 3.98% (active); in assay [4], 20.4%; in assay [5] it was 10.9%; in assay [6], 6.83% (active). In addition, the values for the growth in assay [7] and in assay [8] were 11.3% and 5.99% (active), respectively.
Take `Cc1ccc2c(-n3nc(C#N)c(C#N)c3N)cc(=O)[nH]c2c1`: the growth in assay [1] was 77%; in assay [2], 86.9%; in assay [3], 107%; in assay [4], 99.3%; in assay [5], 85.1%; in assay [6], 76%. Also, the growth is 139% in assay [7] and 94.8% in assay [8].
With `Cc1c2cccnc2c(C)c2c1c1cc(CO)ccc1n2C`, the growth is 17% in assay [1]; 35% in assay [2]; 22.6% in assay [3]; 15.8% in assay [4]; 6.87% (active) in assay [5]; 6.95% (active) in assay [6]. In addition, the growth in assay [7] was 34.7%; in assay [8] it was 31.1%.
`CCc1n(Cc2ccc3ccccc3n2)cc[n+]1Cc1ccc2ccccc2n1`: the growth is -3.68% (active) in assay [1]; 13.4% in assay [2]; 14% in assay [3]; 38.5% in assay [4]; 13.5% in assay [5]; 35% in assay [6]. Besides, the values for the growth in assay [7] and in assay [8] were 27.3% and 12.2%, respectively.
Take `CCN1C2CCC1/C(=C\c1ccc(F)cc1)C(=O)/C2=C/c1ccc(F)cc1`: the growth is 45.8% in assay [1]; 24.9% in assay [2]; 25% in assay [3]; 30.4% in assay [4]; 18.6% in assay [5]; 7.21% (active) in assay [6]. In addition, the figures for the growth in assay [7] and in assay [8] were 65.8% and 17.5%, respectively.
For `N=C(N)c1ccc(-c2ccc(-c3cc(Cl)cc(Cl)c3)s2)nc1`, the growth is 84.2% in assay [1]; 97.5% in assay [2]; 44.6% in assay [3]; -59.2% (active) in assay [4]; -47% (active) in assay [5]; -73.6% (active) in assay [6]. The figures for the growth in assay [7] and in assay [8] were 28.1% and -75.3% (active), respectively.
Regarding `CN1CCN(CCOc2ccc(-c3cnc4c(-c5ccc(F)cc5)cnn4c3)cc2)CC1`, the growth in assay [1] is 52.7%; in assay [2], 82.8%; in assay [3] it was -34.3% (active); in assay [4] it was -86.9% (active); in assay [5], 41%; in assay [6], 14.5%. In addition, the growth in assay [7] was 71.6%; in assay [8], 9.72% (active).
As to `Clc1c(Cl)[n+](Cc2ccc3ccccc3c2)cn1Cc1ccc2ccccc2c1`, the growth in assay [1] is -3.8% (active); in assay [2], -69.5% (active); in assay [3], -31.4% (active); in assay [4] it was 34.4%; in assay [5], 11.8%; in assay [6], 7.02% (active). In addition, the growth in assay [7] is 16%; in assay [8], -67.6% (active).
On to `CC1(C)CC[C@]23CC[C@]4(C)[C@H](CC[C@@H]5[C@@]6(C)C/C(=C/c7ccncc7)C(=O)C(C)(C)[C@@H]6CC[C@]54C)[C@H]2[C@H]1OC3`, for which the growth in assay [1] was 41.5%; in assay [2], 99.3%; in assay [3], 66.6%; in assay [4], 61.3%; in assay [5], 55.3%; in assay [6] it was 50%. Besides, the growth was 93% in assay [7] and 68.4% in assay [8].
